Screens (PubChem BioAssay)
SKKanGAS inh – S. pyogenes SKKanGAS growth inhibitors in kanamycin, primary screen, streptokinase expression inhibitor project, SKKanGAS strain, BacTiter-Glo luminescence. 6 h. inhibition, % at 7.5 µM. 1.3% of 300,000 active. AID 1662, 2009;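 active means mean replicate score, as percent of positive control median, at least 50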;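 further: strain carries kanamycin resistance gene driven by streptokinase promoter and grows in 40 µg/ml kanamycin; loss of luminescence reflects streptokinase promoter inhibition or plain growth inhibition; 0% = median of DMSO wells and 100% = positive control at its reference dose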
CSC inhib – cancer stem cell viability inhibitors, primary screen, luminescence | cancer stem cell-like cells viability | inhibition, % at 7.5 µM | 1.1% of 300,000 active | AID 2717, 2010; in the data active means inhibition above about 75%; tested in HMLE shEcad cells
MPTP block – mitochondrial permeability transition pore inhibitors, primary screen, biochemical, isolated mouse mitochondria, absorbance | Ca2+ swelling absorbance, 30 min | inhibition, % at 10 µM | 1.4% of 360,000 active;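 active means inhibition of 50% or more, scaled per plate between neutral and stimulator controls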;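 further: 0% = DMSO wells given calcium and 100% = 1 mM EGTA wells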
NR3A LBD binder – binders of NR3A ligand-binding domain, primary screen, biophysical, differential scanning fluorimetry, uHTS; Glutamate receptor ionotropic, NMDA 3A (GRIN3A) ligand-binding domain; NR3A LBD differential scanning fluorimetry, Tm shift; 0% = protein alone, 100% = glycine-bound protein; Tm shift relative to glycine control, % at 25 µM; 2.5% of 340,000 active;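 active means melting temperature shift of at least 10% of the positive control shift, at one fixed dose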
Mdm2 MdmX PPI – inhibitors of human Mdm2-MdmX association, primary screen, cell-based, luminescence, split luciferase, SaOS-2, uHTS. Protein Mdm4 (Homo sapiens) + E3 ubiquitin-protein ligase Mdm2 (Homo sapiens), …. SaOS-2 split-luciferase Mdm2/MdmX complementation. 3% of 330,000 active. AID 485346, 2010. inhibition, % at 8 µM;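 active means inhibition of at least 50% at 8 µM in the primary screen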
Target sequence (O15151 whole entry, looked up): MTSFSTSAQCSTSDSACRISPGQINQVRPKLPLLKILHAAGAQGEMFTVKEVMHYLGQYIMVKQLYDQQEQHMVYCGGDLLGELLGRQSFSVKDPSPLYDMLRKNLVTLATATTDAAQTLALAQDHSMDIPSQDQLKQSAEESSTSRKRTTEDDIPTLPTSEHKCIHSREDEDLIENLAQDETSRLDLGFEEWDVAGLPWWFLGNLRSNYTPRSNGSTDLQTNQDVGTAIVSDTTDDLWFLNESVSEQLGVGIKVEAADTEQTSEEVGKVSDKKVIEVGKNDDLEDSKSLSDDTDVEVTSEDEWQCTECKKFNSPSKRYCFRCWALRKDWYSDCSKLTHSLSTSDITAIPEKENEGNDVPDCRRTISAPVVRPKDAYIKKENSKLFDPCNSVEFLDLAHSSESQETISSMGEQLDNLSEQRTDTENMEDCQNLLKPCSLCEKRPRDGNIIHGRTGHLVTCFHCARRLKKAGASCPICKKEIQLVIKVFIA
Target sequence (Q00987 whole entry, looked up): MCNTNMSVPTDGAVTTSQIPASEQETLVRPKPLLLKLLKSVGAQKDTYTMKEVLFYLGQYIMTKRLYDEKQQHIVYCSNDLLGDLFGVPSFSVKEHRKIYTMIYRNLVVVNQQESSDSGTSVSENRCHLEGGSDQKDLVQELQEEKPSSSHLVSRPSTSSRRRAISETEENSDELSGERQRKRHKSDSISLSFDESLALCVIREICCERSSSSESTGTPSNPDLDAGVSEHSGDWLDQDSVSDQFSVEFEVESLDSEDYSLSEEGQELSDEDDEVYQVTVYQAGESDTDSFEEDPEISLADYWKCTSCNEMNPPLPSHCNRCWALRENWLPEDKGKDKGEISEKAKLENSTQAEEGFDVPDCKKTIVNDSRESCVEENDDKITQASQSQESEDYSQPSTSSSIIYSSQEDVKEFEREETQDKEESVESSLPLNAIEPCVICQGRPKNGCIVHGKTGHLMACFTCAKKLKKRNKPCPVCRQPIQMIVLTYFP
Beta cell apopt – inhibitors of cytokine-induced beta cell apoptosis, primary screen, luminescence; INS-1E cytokine-induced death, ATP luminescence, 48 h; percent of positive-control rescue, neutral wells zero; protection from apoptosis, % (test concentration not listed); 0.8% of 300,000 active; AID 435005, 2010;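 active means Every replicate reaches about 75%, or at least half do and their mean reaches it too, limit read from the data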;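 further: 0% = cytokine-treated negative control wells and 100% = positive control rescue; higher means more ATP so stronger rescue from cytokine killing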
Mdm2 MdmX conf – Mdm2-MdmX complex disruptors, retested hits, confirmation, luminescence, single concentration; inhibition, % at 8 µM; Mdm2-MdmX binding, luminescent assay; shares compounds with Mdm2 MdmX PPI; 55% of 10,000 active; in the data active means inhibition above about 40%
Full FLuc ctr – full-length luciferase signal inhibition, confirmation, counter-screen for Mdm2/MdmX interaction inhibitor project, cell-based, single concentration, SaOS-2; 77% of 6,200 active; SaOS-2 full-length luciferase counterscreen, luminescence; shares compounds with Mdm2 MdmX PPI; inhibition, % at 8 µM;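 active means mean inhibition at 8 µM reaching about 37%, which flags the compound as non-specific, limit read from the data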;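 further: p53-null SaOS-2 cells with luciferase driven by a doxycycline-inducible promoter; compound on cells about two nights before reading with doxycycline added after day one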
The depositor's hits bear a star. Compounds with a hit are over-represented: about 6.9% of the library has one in this group of screens.

What do the screens show for `COC(=O)N/N=C/c1cccc([N+](=O)[O-])c1`?
SKKanGAS inh: 8; CSC inhib: -13; MPTP block: 2; NR3A LBD binder: -2; Mdm2 MdmX PPI: -21; Beta cell apopt: -11

What do the screens show for `O=S1(=O)CC(N2CCSCC2)CN1Cc1cn(Cc2ccc(C(F)(F)F)cc2)nn1` (stereo not given)?
MPTP block: -1

What do the screens show for `CC(C)c1ccc(-c2csc3ncnc(N4CCN(C)CC4)c23)cc1`?
SKKanGAS inh: -1; CSC inhib: 9; MPTP block: -2; NR3A LBD binder: -3; Mdm2 MdmX PPI: 58*; Beta cell apopt: 12; Mdm2 MdmX conf: 57*; Full FLuc ctr: 39*

How did O=C1N(c2ccccc2C(F)(F)F)OC1(Cc1ccccc1)c1ccccc1 (stereo not given) do in these assays?
CSC inhib: 57; MPTP block: 2; NR3A LBD binder: -3; Mdm2 MdmX PPI: 92*; Beta cell apopt: -10; Mdm2 MdmX conf: 67*; Full FLuc ctr: 52*

Results for O=C(c1ccccc1)n1c(=O)cc[nH]c1=O ?
SKKanGAS inh: -1; CSC inhib: -2; MPTP block: 0; NR3A LBD binder: -1; Mdm2 MdmX PPI: 11; Beta cell apopt: -4

Results for C[C@H](CO)N1C[C@H](C)[C@H](CN(C)S(=O)(=O)c2cccs2)Oc2ncc(-c3cc4ccccc4o3)cc2C1=O ?
MPTP block: -1

What do the screens show for `Cc1ccc(-c2nn(-c3cc(N4CCNCC4)ccc3[N+](=O)[O-])c(=O)c3ccccc23)cc1`?
SKKanGAS inh: -1; CSC inhib: 20; MPTP block: -3; NR3A LBD binder: -3; Mdm2 MdmX PPI: 100*; Beta cell apopt: 6; Mdm2 MdmX conf: 29

Results for COc1ccc(-c2cc(C(F)(F)F)n3ncc(C(=O)N4CCc5ccccc5C4)c3n2)cc1 ?
CSC inhib: 8; MPTP block: -1; NR3A LBD binder: -1; Mdm2 MdmX PPI: 54*; Beta cell apopt: 9; Mdm2 MdmX conf: 22

How did COc1ccc(OC)c(C2=Nn3c(nnc3-c3cc(OC)c(OC)c(OC)c3)SC2)c1 do in these assays?
SKKanGAS inh: 30; CSC inhib: -8; MPTP block: -1; NR3A LBD binder: 0; Mdm2 MdmX PPI: 39; Beta cell apopt: 25

What do the screens show for `Cc1ccc(C(=O)Nc2sc(C)c(-c3ccccc3)c2C(N)=O)cc1[N+](=O)[O-]`?
SKKanGAS inh: 3; CSC inhib: -12; MPTP block: -3; NR3A LBD binder: -9; Mdm2 MdmX PPI: 72*; Beta cell apopt: 9; Mdm2 MdmX conf: -3

Results for COc1ccc(C(=O)n2c(C)c(CCO)c(=O)n2C)cc1 ?
SKKanGAS inh: 3; CSC inhib: -9; MPTP block: 0; NR3A LBD binder: -1; Mdm2 MdmX PPI: -6; Beta cell apopt: -6

Results for O=C(Nc1nc(-c2ccccc2)cs1)C1CCCN(S(=O)(=O)c2ccccc2)C1 (stereo not given) ?
SKKanGAS inh: 12; MPTP block: 7; NR3A LBD binder: 5; Mdm2 MdmX PPI: 78*; Mdm2 MdmX conf: 65*; Full FLuc ctr: 79*

How did O=C(C[C@H]1CC[C@H]2[C@@H](COC[C@@H](O)CN2Cc2cc(F)ccc2F)O1)NCc1ccc(Cl)cc1 do in these assays?
MPTP block: 1
